Data published in PubChem BioAssay.
The source made the active and inactive calls.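 How the source made its calls, unless noted: active means fluorescence slope higher than the sample average by over 3 SD (cut at about -0.22 in these data, passing the limit was not always enough); inactive means the rest.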

Columns and labels:
[1] = inhibitors of TNFa-induced NFkB p65 translocation, primary screen, imaging, HUVEC, MLSMR starter and 10KST1 sets (AID 438;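 active means inhibition above 20% together with a positive visual image hit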;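 further: compound added about 3h40 before a 20 min TNFalpha stimulation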;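 on inhibition: signal is the nuclear over cytoplasmic p65 intensity ratio per well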); conditions: HUVEC TNFa-induced p65 nuclear translocation; cell count: measured here: nuclei count (cytotoxicity indicator), at 2.08 µM; inhibition: at 2 µM, stronger effect = higher value, 0% TNFa-plus-vehicle, 100% no-TNFa wells
[2] = reduction of polyQ htt aggregates in cells – imaging, exon1htt(103Q)mCFP cells, high-content imaging, primary screen (AID 483;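 active means visual image review flags a hit and inhibition of aggregation exceeds 20%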;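 further: compound exposure lasted 3 days before fixation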;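 on nuclei count: percent of the per-plate median nuclei count of sample wells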); conditions: exon1htt(103Q)mCFP cell line, aggregate imaging, at 2 µM; inhibition of aggregation: stronger effect = higher value; nuclei count: measured here: cell count, toxicity
[3] = endothelial E-selectin expression blockers – imaging, HUVEC, immunofluorescence, MLSMR starter and 10KST1 sets, primary screen (AID 487;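 active means visually confirmed hit in the image check and inhibition above 20%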;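 on inhibition: signal is fraction of cell area covered by stained E-selectin grains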;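 on nuclei count: 100% = median nuclei count of all wells on the same plate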); conditions: HUVEC TNFalpha-induced E-selectin immunofluorescence imaging, at 2 µM; inhibition: stronger effect = higher value; nuclei count: measured here: cell number, toxicity
[4] = target: Voltage-gated potassium channel subunit beta-2 (Rattus norvegicus) (UniProt P62483); experiment: inhibitors of rat Kvbeta2 reductase activity – biochemical, NADPH fluorescence, primary screen (AID 622); conditions: recombinant KvBeta, 4-cyanobenzaldehyde reduction, at 10 µM, stronger effect = higher value;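 further: slope of raw intensity against log time taken from 70 to 1610 s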
Chain of Voltage-gated potassium channel subunit beta-2 (Rattus norvegicus) (P62483 whole entry, looked up): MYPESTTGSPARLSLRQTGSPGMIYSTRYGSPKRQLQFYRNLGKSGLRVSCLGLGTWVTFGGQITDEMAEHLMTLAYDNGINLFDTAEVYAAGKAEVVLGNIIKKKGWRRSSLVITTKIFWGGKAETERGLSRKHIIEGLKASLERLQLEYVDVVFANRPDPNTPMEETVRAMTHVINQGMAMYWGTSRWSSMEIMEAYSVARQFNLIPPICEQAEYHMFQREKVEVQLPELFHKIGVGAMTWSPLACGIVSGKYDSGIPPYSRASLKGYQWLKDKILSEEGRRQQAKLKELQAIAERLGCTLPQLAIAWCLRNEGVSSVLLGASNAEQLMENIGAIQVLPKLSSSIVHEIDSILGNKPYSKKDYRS

[5] = target: Voltage-gated potassium channel subunit beta-2 (Rattus norvegicus) (UniProt P62483); experiment: enhancers of rat Kvbeta2 NADPH turnover – biochemical, NADPH fluorescence, primary screen (AID 623;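 active means NADPH fluorescence slope more negative than the mean of all samples by about 3 SD, 99.7% confidence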;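 further: fluorescence intensity change per second fitted from 20 to 320 s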); conditions: Recombinant KvBeta, NADPH fluorescence decrease slope, 10 min; at 10 µM; stronger effect = lower value
[6] = target: Alpha-2C adrenergic receptor (Homo sapiens) (UniProt P18825); experiment: compounds altering alpha2C-coupled GIRK flux – cell-based, HEK293 alpha2C/GIRK1/2, thallium flux, primary screen (AID 624;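 active means fluorescence slope after compound addition differing from the mean of all screened samples at 99.7% confidence, in either direction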;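 further: slope of fluorescence ratio to pre-addition baseline per second over 15 to 24 s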); conditions: thallium flux BTC fluorescence, at 10 µM, actives lie on both sides
Chain of Alpha-2C adrenergic receptor (Homo sapiens) (P18825 whole entry, looked up): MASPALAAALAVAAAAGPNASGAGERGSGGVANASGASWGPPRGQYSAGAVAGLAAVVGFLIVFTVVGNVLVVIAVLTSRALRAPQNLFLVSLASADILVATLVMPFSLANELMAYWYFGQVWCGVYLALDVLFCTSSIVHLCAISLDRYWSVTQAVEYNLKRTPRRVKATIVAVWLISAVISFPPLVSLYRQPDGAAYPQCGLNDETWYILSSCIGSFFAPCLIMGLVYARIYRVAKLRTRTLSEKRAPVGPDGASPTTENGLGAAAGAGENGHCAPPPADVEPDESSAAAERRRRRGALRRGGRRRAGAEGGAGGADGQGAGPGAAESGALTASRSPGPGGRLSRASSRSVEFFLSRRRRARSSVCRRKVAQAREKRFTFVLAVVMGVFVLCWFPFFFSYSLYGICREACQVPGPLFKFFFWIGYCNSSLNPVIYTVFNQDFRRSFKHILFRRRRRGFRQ

[7] = blockers of RIG-like receptor reporter activation – cell-based, Sendai virus stimulus, luciferase, 10K MLSCN set, TLR/RLR signaling modifier project, primary screen (AID 602276;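 active means inhibition at or above 50% at 10 µM; inactive means inhibition below 50%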;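 further: firefly luciferase from ISG56 promoter only with Renilla not read in this screen; 0% = Sendai virus plus DMSO and 100% = medium plus DMSO without virus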); conditions: HEK293 RL24 IRF3 luciferase reporter, at 10 µM, stronger effect = higher value
[8] = TLR3 IRF3 reporter activation blockers – cell-based, poly I:C stimulus, luciferase, 10K MLSCN set, primary screen (AID 602277;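 active means inhibition of the reporter signal at or above 50%; inactive means inhibition below 50%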); conditions: HEK293-TLR3 RL24 IRF3 luciferase reporter, at 10 µM, stronger effect = higher value

Row | SMILES | cell count [1] | inhibition [1] | inhibition of aggregation [2] | nuclei count [2] [%] | inhibition [3] | nuclei count [3] [%] | fluorescence slope [4] | NADPH fluorescence slope [5] | slope [6] | inhibition [7] | inhibition [8]
1 | O=S(=O)(c1ccccc1)N(Cc1nc(-c2ccccc2)no1)C1CCCCC1 | 446 | 2% (inactive) | 5.6% (inactive) | 76.3 | -57.4% (inactive) | 96.2 | -0.461 (inactive) | -1.2e-05 (inactive) | 0.00919 (inactive) | 16.6% (inactive) | 30.8% (inactive)
2 | Cc1cccc(NC(=O)CC(C)(C)C)c1 | 349 | -6.6% (inactive) | 12% (inactive) | 95.6 | -1.1% (inactive) | 99.8 | -0.369 (inactive) | 2.2e-05 (inactive) | 0.00657 (inactive) | 10.5% (inactive) | 6.01% (inactive)
3 | COc1cc(C(=O)Nc2ccc(-n3cnnn3)c(C)c2)cc(OC)c1OC | 302 | 5.8% (inactive) | 11.6% (inactive) | 90 | -94.5% (inactive) | 149 | -0.617 (inactive) | 3e-06 (inactive) | 0.00564 (inactive) | -0.467% (inactive) | 20.8% (inactive)
4 | CC(C)c1nccn1S(=O)(=O)c1cc(Cl)ccc1Cl | 582 | -11.9% (inactive) | 6.2% (inactive) | 110 | 20.8% (inactive) | 122 | -0.422 (inactive) | -4.2e-05 (inactive) | 0.0045 (inactive) | 8.92% (inactive) | 31% (inactive)
5 | CCOC(=O)Cc1nnc2c(Nc3ccccc3F)nc3nonc3n12 | 631 | -9.1% (inactive) | -25.8% (inactive) | 119 | -38.4% (inactive) | 142 | -0.582 (inactive) | -7e-06 (inactive) | 0.00616 (inactive) | 7.74% (inactive) | -15.3% (inactive)
6 | CCCS(=O)(=O)N1CCC(C(=O)NCCN2CCCC2)CC1 | 201 | -6.8% (inactive) | 12.3% (inactive) | 104 | 30.3% (inactive) | 70.1 | -0.405 (inactive) | -3.3e-05 (inactive) | 0.00665 (inactive) | 13.8% (inactive) | 19.2% (inactive)
7 | O=S(=O)(NCc1cn2ccccc2n1)c1cc(F)ccc1F | 282 | 4.3% (inactive) | 19.7% (inactive) | 78.5 | 9.5% (inactive) | 88.5 | -0.287 (inactive) | -5.3e-05 (inactive) | 0.00441 (inactive) | -0.696% (inactive) | 8.79% (inactive)
8 | Cc1nc2ccc(S(=O)(=O)NC(C(=O)Nc3nccs3)C(C)C)cc2s1 (stereo not drawn) | 549 | -6.2% (inactive) | -4.4% (inactive) | 95.9 | -17.1% (inactive) | 120 | -0.589 (inactive) | -2.2e-05 (inactive) | 0.00646 (inactive) | 13.6% (inactive) | 30.5% (inactive)
9 | CC(=O)c1cn(CC(=O)NCc2ccc3c(c2)OCO3)c2ccccc12 | 326 | -2.1% (inactive) | -11.9% (inactive) | 108 | -24.5% (inactive) | 107 | -0.534 (inactive) | -9.1e-05 (inactive) | 0.00566 (inactive) | 11.9% (inactive) | 9.83% (inactive)
10 | O=C(Nc1ccc2c(c1)OCCO2)c1ccco1 | 337 | -3.5% (inactive) | -13.9% (inactive) | 118 | 6.1% (inactive) | 102 | -0.488 (inactive) | -3.7e-05 (inactive) | 0.00709 (inactive) | -48.4% (inactive) | -81.4% (inactive)
11 | Cc1c(NC(=O)Cn2nc(C(=O)O)c3ccccc3c2=O)c(=O)n(-c2ccccc2)n1C | 521 | -10.8% (inactive) | -2.1% (inactive) | 93.8 | -148% (inactive) | 111 | -0.541 (inactive) | 3.3e-05 (inactive) | 0.00605 (inactive) | -13.8% (inactive) | -13.3% (inactive)
12 | CSc1nnc(-c2ccc(NC(=O)CCc3ccccc3)cc2)n1C | 711 | -28.4% (inactive) | -1.8% (inactive) | 100 | -79.2% (inactive) | 120 | -0.474 (inactive) | -3e-05 (inactive) | 0.00726 (inactive) | -3.25% (inactive) | 15.4% (inactive)
13 | CCOc1ccccc1NC(=O)CCN1CCN(S(=O)(=O)c2ccc(Br)cc2)CC1 | 572 | -12.3% (inactive) | -10.2% (inactive) | 117 | -67.4% (inactive) | 65.1 | -0.526 (inactive) | -5.3e-05 (inactive) | 0.00415 (inactive) | 12.6% (inactive) | 21.5% (inactive)
14 | COc1ccc(-c2cc(C(F)(F)F)nc(N3CCN(c4ccc(F)cc4)CC3)n2)cc1OC | 827 | -10.7% (inactive) | -2.4% (inactive) | 105 | -107% (inactive) | 122 | -0.52 (inactive) | 2.2e-05 (inactive) | 0.00763 (inactive) | -20.5% (inactive) | -7.7% (inactive)
15 | Cc1ccc(C2c3sc(=O)[nH]c3SC3C(=O)NC(=O)C32)cc1 (stereo not drawn) | 401 | 6.1% (inactive) | 11.3% (inactive) | 88.3 | -18% (inactive) | 99.5 | -0.558 (inactive) | -2.2e-05 (inactive) | 0.00486 (inactive) | 1.16% (inactive) | 58.9% (active)
16 | Cc1cc(C)n(S(=O)(=O)c2cc(C(=O)O)c(Cl)cc2Cl)n1 | 432 | -0.5% (inactive) | -10.2% (inactive) | 110 | -83.9% (inactive) | 98.4 | -0.387 (inactive) | 4.4e-06 (inactive) | 0.00497 (inactive) | 13.3% (inactive) | 10.3% (inactive)
17 | c1ccc(OCc2nc3ccccc3[nH]2)cc1 | 443 | -6.5% (inactive) | 9.8% (inactive) | 75.8 | -77.6% (inactive) | 132 | -0.392 (inactive) | -5.8e-05 (inactive) | 0.00568 (inactive) | -47.4% (inactive) | -118% (inactive)
18 | O=C(NCc1ccc(F)cc1)c1cc2ccccn2n1 | 589 | 4.4% (inactive) | 6% (inactive) | 97 | -1% (inactive) | 107 | -0.601 (inactive) | -3.6e-05 (inactive) | 0.00683 (inactive) | 1.23% (inactive) | -17.7% (inactive)
19 | NC(=O)c1c(NC(=O)CN2CCCC2)sc2c1CCCC2 | 577 | 3% (inactive) | 5.3% (inactive) | 65.3 | 15.2% (inactive) | 84.6 | -0.599 (inactive) | -1.9e-05 (inactive) | 0.00312 (inactive) | -25.4% (inactive) | -70.1% (inactive)
20 | O=C(NCc1nnc(SCC(=O)N2CCC(Cc3ccccc3)CC2)o1)c1ccccc1F | 574 | -0.4% (inactive) | 4.4% (inactive) | 112 | 5.1% (inactive) | 110 | -0.549 (inactive) | -5.6e-05 (inactive) | 0.00657 (inactive) | -4.5% (inactive) | 8.45% (inactive)
21 | Cc1cc(C)c2c(=O)n(CC(=O)NCCCN3CCOCC3)sc2n1 | 594 | 8.2% (inactive) | 1.1% (inactive) | 118 | 36.7% (inactive) | 106 | -0.548 (inactive) | -3.1e-05 (inactive) | 0.00687 (inactive) | 10.4% (inactive) | 40.4% (inactive)
22 | CS(=O)(=O)NCCSCc1c(F)cccc1Cl | 270 | 5.5% (inactive) | 0% (inactive) | 106 | -41.6% (inactive) | 96.6 | -0.527 (inactive) | -2.1e-05 (inactive) | 0.00448 (inactive) | 2.63% (inactive) | 0.999% (inactive)
23 | COc1ccc(CCNC(=O)C2(C)CCC(=O)N2Cc2ccc3c(c2)OCO3)cc1OC (stereo not drawn) | 822 | 0.6% (inactive) | 18.7% (inactive) | 106 | -37.2% (inactive) | 116 | -0.59 (inactive) | -3.7e-05 (inactive) | 0.00743 (inactive) | 8.58% (inactive) | 36.6% (inactive)
24 | Cn1c(=O)n(CCN2CCOCC2)c(=O)c2c1nc1n2CCN1c1ccccc1 | 362 | 14% (inactive) | 27.9% (inactive) | 98.5 | -33.7% (inactive) | 132 | -0.564 (inactive) | 2.6e-05 (inactive) | 0.00592 (inactive) | -6.67% (inactive) | 3.62% (inactive)
25 | CCOC(=O)c1nc2sc3c(c2c(=O)[nH]1)CCCC3 | 763 | -1.6% (inactive) | -9.6% (inactive) | 84.3 | 2.7% (inactive) | 102 | -0.0445 (active) | -1.1e-05 (inactive) | 0.0045 (inactive) | 13.1% (inactive) | 11.2% (inactive)
26 | O=C(CSc1ncnc2c1oc1ccccc12)Nc1ccccc1F | 613 | -13.5% (inactive) | -13.9% (inactive) | 107 | -10.1% (inactive) | 116 | -0.549 (inactive) | 3.9e-06 (inactive) | 0.00808 (inactive) | 1.97% (inactive) | 16.6% (inactive)
27 | C=CCN1C(=O)CS/C1=C(\C#N)S(=O)(=O)c1ccc(C)cc1 | 585 | 13.3% (inactive) | -5.1% (inactive) | 108 | -75.5% (inactive) | 104 | -0.481 (inactive) | -4.8e-05 (inactive) | 0.00449 (inactive) | 20% (inactive) | 28.5% (inactive)
28 | Cc1nnc(C)c2c(C)n(Cc3ccc4c(c3)OCO4)c(C)c12 | 679 | 6.2% (inactive) | 4.3% (inactive) | 74.3 | -8.3% (inactive) | 95.8 | -0.517 (inactive) | 4.5e-06 (inactive) | 0.0037 (inactive) | -9.5% (inactive) | -7.65% (inactive)
